From PubChem BioAssay (EPA / NIEHS)
“And” between values parts separate entries of the source, which are not always exact repeats. Identical values can stand only once. Inconclusive results are not listed. The source made the active and inactive calls. Rule for the calls: active = hit-call score of the fitted dose curve at least 0.9, where 1 is the maximum; inconclusive = response in the unintended direction; inactive = score below 0.9.

The compounds below were run against human AKT serine/threonine Kinase 2 (AKT2), AKT2 (gene 208) (UniProt P31751) (assay: NVS_ENZ_hAKT2: NovaScreen (NVS) Enzymatic Assay for human AKT serine/threonine Kinase 2 (AKT2) (AID 2283141)).
How it was run: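 Cell-free fluorescence/electrophoretic mobility shift readout of recombinant human AKT2 activity, 1 h after chemical dosing. Duplicate primary screen at 25 uM, then singleton concentration-response up to 50 uM; loss of signal versus DMSO baseline.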

Sequence of human AKT serine/threonine Kinase 2 (AKT2), AKT2 (gene 208) (P31751 whole entry, looked up): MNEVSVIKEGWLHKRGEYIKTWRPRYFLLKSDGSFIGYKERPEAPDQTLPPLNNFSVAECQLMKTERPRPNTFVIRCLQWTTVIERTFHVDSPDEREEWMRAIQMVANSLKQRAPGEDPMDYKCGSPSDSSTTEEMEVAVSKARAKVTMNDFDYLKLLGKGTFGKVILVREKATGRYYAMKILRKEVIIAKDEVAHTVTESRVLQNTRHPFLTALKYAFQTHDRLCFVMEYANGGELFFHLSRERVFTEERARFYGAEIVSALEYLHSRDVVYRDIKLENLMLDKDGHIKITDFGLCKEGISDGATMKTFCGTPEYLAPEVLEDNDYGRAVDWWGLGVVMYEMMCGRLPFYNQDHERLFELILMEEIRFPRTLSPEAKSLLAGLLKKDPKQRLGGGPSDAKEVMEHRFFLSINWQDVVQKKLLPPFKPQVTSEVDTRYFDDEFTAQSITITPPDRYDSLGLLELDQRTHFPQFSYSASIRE

SMILES	outcome	AC50
CCCC(CCC)C(=O)O	inactive	
CCCCCCCC/C=C\CCCCCCCC(=O)OC[C@@H](O)[C@H]1OC[C@H](O)[C@H]1O		42.1 µM (active)
Cc1ccc(S(=O)(=O)NC(=O)NN2CCCCCC2)cc1	inactive	
Cc1nc(-c2ccccn2)ncc1C(=O)Nn1cc(C)c2cc(F)ccc21	inactive	
OCCOCCOCCO	inactive	
O=c1[nH]cnc2c1ncn2[C@H]1CC[C@@H](CO)O1	inactive	

What follows are compounds tested against human Caspase 4 (CASP4), CASP4 (gene 837) (UniProt P49662) (assay: NVS_ENZ_hCASP4: NovaScreen (NVS) Enzymatic Assay for human Caspase 4 (CASP4) (AID 2283143)).
How it was run: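 The cell-free assay used E. coli-expressed enzyme with a fluorogenic substrate, read 2 h after dosing. Signal loss was scored versus DMSO. Screening was in duplicate at 25 uM, then singleton concentration-response up to 50 uM.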

Sequence of human Caspase 4 (CASP4), CASP4 (gene 837) (P49662 whole entry, looked up): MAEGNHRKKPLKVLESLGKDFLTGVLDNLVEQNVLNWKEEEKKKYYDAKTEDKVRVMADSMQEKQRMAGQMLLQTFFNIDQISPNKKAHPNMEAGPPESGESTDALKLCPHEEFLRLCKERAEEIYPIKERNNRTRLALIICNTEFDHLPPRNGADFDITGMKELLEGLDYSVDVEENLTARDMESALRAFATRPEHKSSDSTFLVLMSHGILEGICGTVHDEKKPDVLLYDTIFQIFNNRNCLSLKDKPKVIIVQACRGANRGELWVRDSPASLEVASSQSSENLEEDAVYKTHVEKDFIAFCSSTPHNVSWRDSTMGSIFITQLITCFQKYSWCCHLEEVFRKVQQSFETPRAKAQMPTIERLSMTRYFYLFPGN

SMILES	AC50	outcome
CC(C)CC(C)O (stereo not given)	8.65 µM (active)	
CCCCCCCC/C=C\CCCCCCCC(=O)OC[C@@H](O)[C@H]1OC[C@H](O)[C@H]1O		inactive
COc1cc2c(c(OC)c1OC)-c1ccc(OC)c(=O)cc1[C@@H](NC(C)=O)CC2	0.485 µM (active)	
CC(C)C(=O)Nc1ccc([N+](=O)[O-])c(C(F)(F)F)c1		inactive

The compounds below were run against human Caspase 8 (CASP8), CASP8 (gene 841) (UniProt Q14790) (assay: NVS_ENZ_hCASP8: NovaScreen (NVS) Enzymatic Assay for human Caspase 8 (CASP8) (AID 2283146)).
How it was run: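 E. coli-expressed enzyme was used in a cell-free fluorogenic substrate assay read 1 h after dosing. Loss of signal was scored relative to DMSO, and the primary screen was run in duplicate at 25 uM.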

Sequence of human Caspase 8 (CASP8), CASP8 (gene 841) (Q14790 whole entry, looked up): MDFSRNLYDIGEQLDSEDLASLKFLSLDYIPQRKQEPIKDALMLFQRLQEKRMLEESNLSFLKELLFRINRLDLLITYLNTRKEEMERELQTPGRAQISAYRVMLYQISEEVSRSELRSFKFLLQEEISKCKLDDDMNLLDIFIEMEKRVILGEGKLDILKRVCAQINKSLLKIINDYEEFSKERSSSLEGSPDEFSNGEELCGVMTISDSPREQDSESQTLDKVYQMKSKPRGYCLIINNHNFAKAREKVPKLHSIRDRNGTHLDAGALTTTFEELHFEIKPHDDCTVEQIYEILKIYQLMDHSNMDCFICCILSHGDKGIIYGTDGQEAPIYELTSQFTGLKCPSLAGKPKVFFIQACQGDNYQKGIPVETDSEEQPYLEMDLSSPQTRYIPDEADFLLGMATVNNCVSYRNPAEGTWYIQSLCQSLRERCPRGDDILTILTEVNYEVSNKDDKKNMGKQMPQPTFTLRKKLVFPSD

SMILES	outcome
CC(C)CCCCCCOC(=O)C1CCCCC1C(=O)OCCCCCCC(C)C (stereo not given)	inactive
COc1cc2c(c(OC)c1OC)-c1ccc(OC)c(=O)cc1[C@@H](NC(C)=O)CC2	inactive
CCCCCCCCN(C)C	inactive
CC[C@H](C)C(=O)O[C@H]1C[C@H](O)C=C2C=C[C@H](C)[C@H](CC[C@@H](O)C[C@@H](O)CC(=O)O)[C@H]21	inactive

The compounds below were run against human Casein Kinase 1-delta (CK1D), CSNK1D (gene 1453) (UniProt P48730) (assay: NVS_ENZ_hCK1D: NovaScreen (NVS) Enzymatic Assay for human Casein Kinase 1-delta (CK1D) (AID 2283148)).
How it was run: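 Recombinant human CK1-delta, cell-free; fluorescent substrate with electrophoretic mobility-shift separation of product, read 1 h after dosing. Single 25 uM duplicate screen, then concentration-response up to 50 uM; loss of signal vs DMSO.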

Sequence of human Casein Kinase 1-delta (CK1D), CSNK1D (gene 1453) (P48730 whole entry, looked up): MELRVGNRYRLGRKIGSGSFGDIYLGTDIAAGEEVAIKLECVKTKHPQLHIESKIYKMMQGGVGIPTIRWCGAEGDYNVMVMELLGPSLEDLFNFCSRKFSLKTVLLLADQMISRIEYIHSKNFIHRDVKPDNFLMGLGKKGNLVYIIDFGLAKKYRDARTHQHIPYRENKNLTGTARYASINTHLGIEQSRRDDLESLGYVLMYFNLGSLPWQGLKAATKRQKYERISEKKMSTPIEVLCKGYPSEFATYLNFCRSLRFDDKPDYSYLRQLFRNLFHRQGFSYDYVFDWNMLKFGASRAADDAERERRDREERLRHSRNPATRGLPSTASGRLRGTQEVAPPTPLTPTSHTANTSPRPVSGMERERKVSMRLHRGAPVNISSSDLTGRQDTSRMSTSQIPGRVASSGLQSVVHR

SMILES	outcome
O=C(O)[C@H](O)[C@@H](O)C(=O)O	inactive
CCCc1ccccc1	inactive
O=C(O)c1cccc(C[C@@H]2COc3ccc(OCc4nc5cc(F)ccc5s4)cc3[C@@H]2O)c1	inactive
O=c1[nH]cnc2c1ncn2[C@H]1CC[C@@H](CO)O1	inactive

Each compound was assayed against human Dual Specificity Protein Phosphatase 3 (DUSP3), DUSP3 (gene 1845) (UniProt P51452) (assay: NVS_ENZ_hDUSP3: NovaScreen (NVS) Enzymatic Assay for human Dual Specificity Protein Phosphatase 3 (DUSP3) (AID 2283152);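 note: phosphatase activity of recombinant human DUSP3 on a fluorogenic substrate without cells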).
How it was run: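 Cell-free assay with recombinant human DUSP3 and fluorogenic substrate, read by fluorescence intensity. Primary screen ran duplicate at 25 uM; actives followed up in concentration series; loss of signal versus DMSO scored.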

Sequence of human Dual Specificity Protein Phosphatase 3 (DUSP3), DUSP3 (gene 1845) (P51452 whole entry, looked up): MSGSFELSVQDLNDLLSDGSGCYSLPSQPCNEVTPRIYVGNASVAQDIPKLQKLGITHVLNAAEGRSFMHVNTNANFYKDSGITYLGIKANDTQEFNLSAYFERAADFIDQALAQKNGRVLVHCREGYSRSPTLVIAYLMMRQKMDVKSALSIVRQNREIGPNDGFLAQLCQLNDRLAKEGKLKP

SMILES	outcome	AC50
CCCCCCCCCC	inactive	
CCCCCCCCCCCCCCCCOS(=O)(=O)O	inactive	
OCc1c[nH]c2ccccc12		19.5 µM (active) and 15.4 µM (active)
C=CCc1cc(S(=O)(=O)c2ccc(O)c(CC=C)c2)ccc1O	inactive	
S=P(N1CC1)(N1CC1)N1CC1		20.3 µM (active) and 26.1 µM (active)
CCCCN1C(=O)[C@@H]([C@H](O)C2CCCCC2)NC(=O)C12CCN(Cc1ccc(Oc3ccc(C(=O)O)cc3)cc1)CC2		14.8 µM (active)

The compounds below were run against human Esterase Plasma (ES), BCHE (gene 590) (UniProt P06276) (assay: NVS_ENZ_hES: NovaScreen (NVS) Enzymatic Assay for human Esterase Plasma (ES) (AID 2283157)).
How it was run: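 Chemicals were added to plasma-extracted human enzyme in a cell-free format, and activity was read colorimetrically after 0.25 hour. Activity loss was referenced to DMSO; concentration-response top dose was 50 uM.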

Sequence of human Esterase Plasma (ES), BCHE (gene 590) (P06276 whole entry, looked up): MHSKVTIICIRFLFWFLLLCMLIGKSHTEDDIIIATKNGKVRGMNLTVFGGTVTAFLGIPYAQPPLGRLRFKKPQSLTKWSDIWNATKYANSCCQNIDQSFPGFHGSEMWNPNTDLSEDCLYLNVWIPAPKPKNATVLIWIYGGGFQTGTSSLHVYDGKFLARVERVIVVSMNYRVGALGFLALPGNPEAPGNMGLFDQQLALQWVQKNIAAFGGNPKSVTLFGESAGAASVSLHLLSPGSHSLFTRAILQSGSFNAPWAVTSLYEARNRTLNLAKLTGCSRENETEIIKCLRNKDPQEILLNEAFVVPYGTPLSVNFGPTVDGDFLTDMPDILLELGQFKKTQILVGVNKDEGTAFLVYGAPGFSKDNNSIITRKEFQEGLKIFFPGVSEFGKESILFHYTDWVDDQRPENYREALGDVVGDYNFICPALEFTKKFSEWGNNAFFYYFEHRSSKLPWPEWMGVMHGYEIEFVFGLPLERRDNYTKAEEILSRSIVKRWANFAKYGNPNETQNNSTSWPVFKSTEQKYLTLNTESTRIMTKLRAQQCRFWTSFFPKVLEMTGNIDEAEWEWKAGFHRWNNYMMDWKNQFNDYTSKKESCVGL

SMILES	outcome	AC50
CCCCCCCCCC	inactive	
OCc1c[nH]c2ccccc12		15.3 µM (active) and 19.1 µM (active)
CCCCCCCCN(C)C	inactive	

What follows are compounds tested against human Ephrin type-A Receptor 1 (EphA1), EPHA1 (gene 2041) (UniProt P21709) (assay: NVS_ENZ_hEphA1: NovaScreen (NVS) Enzymatic Assay for human Ephrin type-A Receptor 1 (EphA1) (AID 2283158);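 note: activity is signal loss versus DMSO meaning EphA1 kinase inhibition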).
How it was run: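 Biochemical kinase assay run cell-free; 1 h incubation; readout is fluorescence with mobility-shift separation of product. Concentration-response up to 50 uM for actives from a 25 uM screen.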

Sequence of human Ephrin type-A Receptor 1 (EphA1), EPHA1 (gene 2041) (P21709 whole entry, looked up): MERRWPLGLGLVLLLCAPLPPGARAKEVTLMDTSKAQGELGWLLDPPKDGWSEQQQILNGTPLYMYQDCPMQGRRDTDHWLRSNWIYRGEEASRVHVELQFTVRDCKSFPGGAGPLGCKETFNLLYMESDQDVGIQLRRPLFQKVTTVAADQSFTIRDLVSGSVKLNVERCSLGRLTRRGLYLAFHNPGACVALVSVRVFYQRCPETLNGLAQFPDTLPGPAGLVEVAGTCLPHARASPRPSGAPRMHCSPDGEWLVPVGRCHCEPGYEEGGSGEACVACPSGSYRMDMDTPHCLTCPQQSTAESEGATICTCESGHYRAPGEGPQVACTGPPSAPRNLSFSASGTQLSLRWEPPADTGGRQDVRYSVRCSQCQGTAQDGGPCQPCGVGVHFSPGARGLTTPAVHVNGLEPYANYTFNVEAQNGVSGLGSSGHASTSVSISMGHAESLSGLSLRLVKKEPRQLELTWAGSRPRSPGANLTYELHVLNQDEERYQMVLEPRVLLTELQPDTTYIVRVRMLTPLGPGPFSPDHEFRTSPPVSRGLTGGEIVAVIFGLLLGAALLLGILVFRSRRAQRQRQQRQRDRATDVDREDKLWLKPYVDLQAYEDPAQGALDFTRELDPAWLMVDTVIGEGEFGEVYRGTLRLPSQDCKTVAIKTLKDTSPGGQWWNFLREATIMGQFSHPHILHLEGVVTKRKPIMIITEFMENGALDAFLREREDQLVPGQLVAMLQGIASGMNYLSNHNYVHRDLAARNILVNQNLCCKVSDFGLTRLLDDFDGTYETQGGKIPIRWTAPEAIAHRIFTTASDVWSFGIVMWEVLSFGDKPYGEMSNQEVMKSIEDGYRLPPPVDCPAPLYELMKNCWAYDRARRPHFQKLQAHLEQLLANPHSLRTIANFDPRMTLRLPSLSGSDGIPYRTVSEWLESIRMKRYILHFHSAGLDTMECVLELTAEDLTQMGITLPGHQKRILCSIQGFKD

SMILES	outcome
OCc1c[nH]c2ccccc12	inactive
CCCCCCCCN(C)C	inactive
S=P(N1CC1)(N1CC1)N1CC1	inactive
Cc1nc(-c2ccccn2)ncc1C(=O)Nn1cc(C)c2cc(F)ccc21	inactive
OCCOCCOCCO	inactive
O=c1[nH]cnc2c1ncn2[C@H]1CC[C@@H](CO)O1	inactive

These compounds were tested against Histone deacetylase 3 (Homo sapiens) (UniProt O15379) (assay: NVS_ENZ_hHDAC3: NovaScreen (NVS) Enzymatic Assay for human Histone Deacetylase 3 (HDAC3) (AID 2283163)).
How it was run: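 Recombinant human HDAC3 with fluorescent substrate, 1 h after dosing; product separated from substrate by electrophoretic mobility shift and read by fluorescence. Primary screen at 25 uM in duplicate; actives (e.g. ≥30% inhibition) retested in concentration-response up to 50 uM.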

Sequence of Histone deacetylase 3 (Homo sapiens) (O15379 whole entry, looked up): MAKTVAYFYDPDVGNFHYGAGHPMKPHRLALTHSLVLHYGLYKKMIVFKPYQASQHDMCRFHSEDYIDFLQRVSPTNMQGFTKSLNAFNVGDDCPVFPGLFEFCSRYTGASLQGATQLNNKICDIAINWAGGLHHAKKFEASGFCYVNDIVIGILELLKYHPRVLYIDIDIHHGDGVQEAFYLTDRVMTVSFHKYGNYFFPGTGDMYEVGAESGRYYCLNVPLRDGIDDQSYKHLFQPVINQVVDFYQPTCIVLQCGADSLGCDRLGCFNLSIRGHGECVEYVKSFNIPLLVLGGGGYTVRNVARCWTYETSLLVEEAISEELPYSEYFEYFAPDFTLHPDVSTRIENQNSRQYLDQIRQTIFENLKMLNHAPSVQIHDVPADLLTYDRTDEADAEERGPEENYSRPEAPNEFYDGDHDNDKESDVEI

SMILES	outcome
COc1cc2c(c(OC)c1OC)-c1ccc(OC)c(=O)cc1[C@@H](NC(C)=O)CC2	inactive
Cc1nc(-c2ccccn2)ncc1C(=O)Nn1cc(C)c2cc(F)ccc21	inactive
O=c1[nH]cnc2c1ncn2[C@H]1CC[C@@H](CO)O1	inactive

What follows are compounds tested against Glycogen synthase kinase-3 beta (Homo sapiens) (UniProt P49841) (assay: NVS_ENZ_hGSK3b: NovaScreen (NVS) Enzymatic Assay for human Glycogen Synthase Kinase-3 beta (GSK3b) (AID 2283165)).
How it was run: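 Recombinant enzyme with specific fluorescent substrate, 1 h, product separated by electrophoretic mobility shift. Primary duplicate screen at 25 uM; actives (e.g. 30% inhibition) followed in singleton concentration-response to 50 uM. Signal loss fitted versus DMSO.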

Sequence of Glycogen synthase kinase-3 beta (Homo sapiens) (P49841 whole entry, looked up): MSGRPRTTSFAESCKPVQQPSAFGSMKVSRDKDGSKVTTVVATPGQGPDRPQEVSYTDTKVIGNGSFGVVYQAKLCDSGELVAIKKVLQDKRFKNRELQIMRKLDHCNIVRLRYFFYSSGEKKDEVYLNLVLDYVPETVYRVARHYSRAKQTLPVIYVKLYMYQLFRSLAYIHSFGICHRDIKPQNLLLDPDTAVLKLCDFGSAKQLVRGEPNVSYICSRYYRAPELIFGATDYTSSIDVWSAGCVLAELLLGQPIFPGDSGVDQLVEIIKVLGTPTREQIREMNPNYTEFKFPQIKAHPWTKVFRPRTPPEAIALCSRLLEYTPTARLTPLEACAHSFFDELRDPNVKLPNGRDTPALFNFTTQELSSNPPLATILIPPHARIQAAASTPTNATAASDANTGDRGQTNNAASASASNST

SMILES	outcome
CCCC(CCC)C(=O)O	inactive
CCCCCCCC/C=C\CCCCCCCC(=O)OC[C@@H](O)[C@H]1OC[C@H](O)[C@H]1O	inactive
Cc1ncc([C@@H](CCCCCCc2ccc3c(n2)NCCC3)CC(=O)O)cn1	inactive
O=C(O)c1cccc(C[C@@H]2COc3ccc(OCc4nc5cc(F)ccc5s4)cc3[C@@H]2O)c1	inactive
O=c1[nH]cnc2c1ncn2[C@H]1CC[C@@H](CO)O1	inactive

These compounds were tested against Mitogen-activated protein kinase 3 (Homo sapiens) (UniProt P27361) (assay: NVS_ENZ_hMAPK3: NovaScreen (NVS) Enzymatic Assay for human Mitogen-Activated Protein Kinase 3 (MAPK 3) (AID 2283177)).
How it was run: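 Cell-free enzymatic assay with recombinant protein and specific substrate; fluorescence and electrophoretic mobility shift read-out 1 h after dosing. Primary screen duplicate at 25 uM; actives then run in concentration-response up to 50 uM, loss of signal versus DMSO.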

Sequence of Mitogen-activated protein kinase 3 (Homo sapiens) (P27361 whole entry, looked up): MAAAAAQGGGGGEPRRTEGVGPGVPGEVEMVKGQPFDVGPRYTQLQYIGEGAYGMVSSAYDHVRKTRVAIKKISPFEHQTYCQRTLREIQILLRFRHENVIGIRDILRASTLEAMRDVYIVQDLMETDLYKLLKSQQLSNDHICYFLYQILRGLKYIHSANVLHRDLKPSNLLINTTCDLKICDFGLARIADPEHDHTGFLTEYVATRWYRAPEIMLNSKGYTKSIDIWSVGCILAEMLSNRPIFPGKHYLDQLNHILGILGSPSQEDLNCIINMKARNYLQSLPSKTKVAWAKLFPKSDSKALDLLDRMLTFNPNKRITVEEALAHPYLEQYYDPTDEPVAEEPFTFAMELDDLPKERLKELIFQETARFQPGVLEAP

SMILES	outcome
CCCC(CCC)C(=O)O	inactive
CCCCCCCC/C=C\CCCCCCCC(=O)OC[C@@H](O)[C@H]1OC[C@H](O)[C@H]1O	inactive
CC[C@H](C)C(=O)O[C@H]1C[C@H](O)C=C2C=C[C@H](C)[C@H](CC[C@@H](O)C[C@@H](O)CC(=O)O)[C@H]21	inactive
O=c1[nH]cnc2c1ncn2[C@H]1CC[C@@H](CO)O1	inactive
